Hits are enriched below; roughly 0.88% of the tested compounds scored in any of these assays.
pAkt inh: inhibitors of Akt phosphorylation. 0.32% of 360,000 active. activity change, % for hits at 50 µM. Neuro2A IGF-stimulated pAkt S473 HTRF, 20 min; stronger effect = lower value; in the data active means activity change below about -80%; inconclusive means mostly about -51% to -80%; further: on the % scale 0 is the no-effect control and ±100 the full control effect
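Neuro2A cells (4,500/well, DMEM with 0.5% FBS) were treated with compound at a single 50 µM final concentration, stimulated with 6 nM IGF for 20 min at 37 °C, and lysed. Phospho-Akt Ser473 was read by HTRF as 665/615 ratio ×10^4.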
RGS4 inhibitor: human RGS4 inhibition; P49798; Transcreener GDP fluorescence polarization, RGS4-accelerated GTP hydrolysis; Potency, µM (series often up to 114 µM), for the others: top-dose activity change, negative = inhibition, hits mostly inhibitors; 0.039% of 390,000 active; further: potency means the concentration at half of the fitted maximal effect; on the % scale 0 is the no-effect control and ±100 the full control effect; nearly all actives have a fitted effect of over 75% in size
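MLSMR compounds (23 nl, pin-transferred) preincubated 10 min at room temperature with a 500nM (2x) first reagent, then RGS4 at 900nM (2x) plus Transcreener GDP mix added; fluorescence polarization (620/688 nm) read before and after 90 min at 30 °C.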
CtBP-E1A blk: blocks the CtBP interaction with E1A; AID 651724; 0.49% of 340,000 active; activity change, % (concentration not given with the values); AlphaScreen GST-E1A/His-CtBP binding, 1536-well; stronger effect = lower value; in the data active means activity change below about -65%; inconclusive means mostly about -30% to -63%; further: on the % scale 0 is the no-effect control and ±100 the full control effect
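GST-E1A and His-tagged CtBP (125 nM each as 5X stock) were preincubated with pin-transferred compound for 2 h at 37 °C in the dark, then glutathione donor and nickel acceptor beads were added for 1 h before AlphaScreen reading.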
Glioma ERSR ind: inducers of ER stress response in human glioma cells | U87-MG GRP78 promoter luciferase reporter, 16 h | Potency, µM, for inactives: top-dose activation, usual class: activators | 0.02% of 420,000 active | AID 602332; further: potency means the concentration at half of the fitted maximal effect; series mostly up to about 76 µM; % of control where 0% means no effect; nearly all actives have a fitted effect of over 35% in size
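Stably transfected U87-MG human glioma cells carrying a GRP78-based luminescent sensor were seeded at 1000 cells/well, pin-dosed with compounds and incubated 16 h. Luciferase reagent was then added, and end-point luminescence was read after 10 min at room temperature.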
Six1-Eya2 blk: Six1/Eya2 interaction inhibition; Q15475+O00167; AlphaScreen GST-Six1/His-Eya2 binding, biochemical; stronger effect = lower value; activity change, % (no concentration beside the values); 0.56% of 360,000 active; AID 651725; in the data active means activity change below about -65%; inconclusive means mostly about -30% to -63%; further: on the % scale 0 is the no-effect control and ±100 the full control effect
Target sequence (O00167 whole entry, looked up): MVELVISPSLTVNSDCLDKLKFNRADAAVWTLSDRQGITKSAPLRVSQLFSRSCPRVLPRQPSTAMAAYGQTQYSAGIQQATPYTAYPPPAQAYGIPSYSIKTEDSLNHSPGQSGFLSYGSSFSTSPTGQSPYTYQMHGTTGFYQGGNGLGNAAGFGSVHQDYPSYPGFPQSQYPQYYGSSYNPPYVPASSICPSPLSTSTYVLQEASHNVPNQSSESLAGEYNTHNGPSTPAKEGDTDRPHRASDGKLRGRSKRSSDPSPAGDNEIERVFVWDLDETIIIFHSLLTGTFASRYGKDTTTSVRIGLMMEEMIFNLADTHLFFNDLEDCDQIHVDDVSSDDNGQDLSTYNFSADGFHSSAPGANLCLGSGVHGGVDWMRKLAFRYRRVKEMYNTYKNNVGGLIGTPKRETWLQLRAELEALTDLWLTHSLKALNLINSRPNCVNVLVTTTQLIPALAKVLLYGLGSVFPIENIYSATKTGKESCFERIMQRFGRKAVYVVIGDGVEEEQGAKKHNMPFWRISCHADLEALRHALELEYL
Target sequence (Q15475 whole entry, looked up): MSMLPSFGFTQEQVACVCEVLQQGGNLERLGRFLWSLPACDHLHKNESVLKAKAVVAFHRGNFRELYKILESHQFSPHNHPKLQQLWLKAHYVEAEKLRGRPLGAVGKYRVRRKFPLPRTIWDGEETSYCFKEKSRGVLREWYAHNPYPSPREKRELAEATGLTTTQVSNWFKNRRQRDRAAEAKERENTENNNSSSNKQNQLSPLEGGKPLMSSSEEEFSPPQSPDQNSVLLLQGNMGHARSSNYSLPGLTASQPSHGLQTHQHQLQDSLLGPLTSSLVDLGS
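AlphaScreen luminescence read after one hour at 37 °C in darkness. Pin-transferred compounds met GST-Six1 and His-Eya2 protein (5X stock 250 nM/500 nM) plus glutathione donor and Ni-chelate acceptor beads (5X, 50 ug/mL).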
* hit, by the source's call; ! = not confirmed by another sample; [ ] = dose if it differs, or a comment. Unless noted, the call rests on the fitted dose curve; in most records, active means well fitted curve in the direction sought with a large enough effect; inconclusive means small, poorly fitted or top-dose-only effect, or another doubt; inactive means no such curve, though single readings can be large; an effect the other way counts as inactive or inconclusive.

`CC(C)(C)n1ncc2c(=O)n(Cc3ccc(Cl)cc3F)cnc21` gave Glioma ERSR ind -2.1%.
Screening CCCCCCCCCCCCCCCCCCc1ccc(C(=O)/C=C/C(=O)O)cc1 returned RGS4 inhibitor inconclusive and Glioma ERSR ind -4.5%.
`CC(=O)Oc1ccc2c(c1)Oc1cc(OC(C)=O)ccc1C21OC(=O)c2ccccc21` gave pAkt inh inactive, RGS4 inhibitor -30.5%, CtBP-E1A blk -27.8, Glioma ERSR ind -2.4% and Six1-Eya2 blk -81.7*.
Screening O=C(COC(=O)/C=C/c1cccc(Br)c1)Nc1cccc(S(=O)(=O)NC2=NCCC2)c1 returned pAkt inh inactive, RGS4 inhibitor 15.1%, Glioma ERSR ind -2.6% and Six1-Eya2 blk -19.9.
Screening COc1ccc(S(=O)(=O)N2CC(C(=O)O)Oc3ccc(CC(=O)O)cc32)cc1 (stereo not given) returned pAkt inh -123.4%*, RGS4 inhibitor 2.8%, CtBP-E1A blk 2.7, Glioma ERSR ind -3.5% and Six1-Eya2 blk 3.8.
CCOC(=O)c1sc(NC(=O)c2c(OC)cccc2OC)nc1C was read as pAkt inh -119.0%*, RGS4 inhibitor 8.7%, CtBP-E1A blk -5.0, Glioma ERSR ind 2.6% and Six1-Eya2 blk 4.5.
For CCOc1ccc2noc3c2c1C(=O)c1ccccc1-3 the results were pAkt inh inactive, RGS4 inhibitor -17.0%, CtBP-E1A blk 3.2, Glioma ERSR ind -5.8% and Six1-Eya2 blk 0.2.
Screening O=C(COC(=O)C1CC2CCCC(C1)C2=O)c1cccc(Br)c1 (stereo not given) returned pAkt inh inactive, RGS4 inhibitor 13.6%, Glioma ERSR ind -2.6% and Six1-Eya2 blk 2.9.
Screening Cc1ccc(Nc2cc(C)nn2-c2nc(C)cc(C)n2)cc1 returned pAkt inh inactive, RGS4 inhibitor -9.4%, CtBP-E1A blk -28.7, Glioma ERSR ind -6.1% and Six1-Eya2 blk -28.9.
Screening CCCCCCCCc1ccc(-c2ccc(C(=O)O)cc2)cc1 returned RGS4 inhibitor 21.2µM* and Glioma ERSR ind -4.2%.
CCCC(=O)NC(c1ccco1)c1cc([N+](=O)[O-])c2cccnc2c1O (stereo not given) was read as pAkt inh inactive, RGS4 inhibitor -6.8%, Glioma ERSR ind -3.9% and Six1-Eya2 blk -91.6*.
For NC(=S)NN=Cc1c[nH]c2nccnc12 the results were pAkt inh inactive, CtBP-E1A blk -23.6, Glioma ERSR ind -5.6% and Six1-Eya2 blk -66.2*.
For O=C(N/N=C/c1cccnc1)c1ccc([N+](=O)[O-])cc1Cl the results were pAkt inh -82.5%*, RGS4 inhibitor 12.5%, CtBP-E1A blk 13.1, Glioma ERSR ind -1.9% and Six1-Eya2 blk 1.8.
`O=C(CSc1cccc2cccnc12)OCC(=O)c1ccccc1` gave pAkt inh inactive, RGS4 inhibitor -64.1%[56.9 µM], CtBP-E1A blk -93.3*, Glioma ERSR ind 4.2% and Six1-Eya2 blk -87.7*.
Screening CCOc1ccc2[nH]c(C)c(CN3CCN(C)CC3)c(=O)c2c1 returned RGS4 inhibitor 14.1%, CtBP-E1A blk 8.5, Glioma ERSR ind 0.6% and Six1-Eya2 blk 2.0.
Screening c1ccc(-c2csc(NNC3=NCCCCC3)n2)cc1 returned pAkt inh inactive, RGS4 inhibitor -32.0%[11.4 µM], CtBP-E1A blk 0.0, Glioma ERSR ind -5.8% and Six1-Eya2 blk 9.2.
`CCN1C(=O)CC(CC(=O)N2CCC(c3nc4ccc(F)cc4[nH]3)CC2)(c2ccccc2C)C1=O` (stereo not given) gave Glioma ERSR ind -6.0%.
Nc1ccc2ccccc2c1N=Nc1ccccc1 was read as pAkt inh inactive, RGS4 inhibitor -1.1%, CtBP-E1A blk -76.8*, Glioma ERSR ind 3.5% and Six1-Eya2 blk -76.0*.
O=S1(=O)CCO[C@H]2CCCC[C@@H]2N1Cc1ccc(Cl)cc1 was read as Glioma ERSR ind 0.9%.
`CN1CCN(CCC(=O)N/N=C/c2cc([N+](=O)[O-])ccc2O)CC1` gave pAkt inh inactive, RGS4 inhibitor -8.7%, CtBP-E1A blk -76.6*, Glioma ERSR ind -4.9% and Six1-Eya2 blk -86.8*.
For CN(/N=C/c1ccncc1)C1=NS(=O)(=O)c2ccccc21 the results were pAkt inh inactive, RGS4 inhibitor -9.7%, CtBP-E1A blk -86.3*, Glioma ERSR ind 2.0% and Six1-Eya2 blk -87.6*.
`CC(C)(C)n1ncc2c(=O)n(Cc3ccccc3C(F)(F)F)cnc21` gave Glioma ERSR ind -5.5%.
`O=S1(=O)N=C(N(CCO)/N=C/C=C/c2ccccc2)c2ccccc21` gave pAkt inh inactive, RGS4 inhibitor -11.6%, CtBP-E1A blk -89.0*, Glioma ERSR ind -4.3% and Six1-Eya2 blk -84.8*.
Cc1ncc2c(c1CNC(=O)CN1CCCC1)CCN(C(=O)c1ccc(F)cc1F)C2 was read as Glioma ERSR ind -5.8%.
Screening COc1ccc(C(CCNCc2ccc(N(C)C)cc2)c2ccccc2OC)cc1 (stereo not given) returned pAkt inh inactive, RGS4 inhibitor 9.2%, CtBP-E1A blk -74.9*, Glioma ERSR ind -1.7% and Six1-Eya2 blk -73.9*.
For CC(C)(S)C(=O)NC(CS)C(=O)O (stereo not given) the results were Glioma ERSR ind -3.6%.
Screening CS(=O)(=O)Nc1ccc(N2CCN(c3ccc(C(F)(F)F)cn3)CC2)nc1 returned pAkt inh inactive, RGS4 inhibitor 17.4%, CtBP-E1A blk -2.3, Glioma ERSR ind -5.2% and Six1-Eya2 blk 0.2.
Screening COCC(=O)Nc1cc(C(=O)N2CCSCC2)cc2nc(-c3ccccc3)n(C)c12 returned Glioma ERSR ind -5.8%.
For Cc1cccc(C(=O)NC(=S)NNC(=O)c2ccc(Cl)cc2)c1 the results were pAkt inh inactive, RGS4 inhibitor -33.0%, CtBP-E1A blk -14.5, Glioma ERSR ind 35.5µM* and Six1-Eya2 blk -12.1.
Screening CC1(C)CC(=O)C(N=Nc2cc(Cl)c(Cl)c(Cl)c2)=C(O)C1 returned pAkt inh inactive, RGS4 inhibitor -1.2%, CtBP-E1A blk -2.3, Glioma ERSR ind 5.3% and Six1-Eya2 blk -10.1.
Cc1c(CCC(=O)NCC(=O)O)c(=O)oc2cc3occ(-c4ccccc4)c3cc12 was read as pAkt inh inactive, RGS4 inhibitor 5.2%, CtBP-E1A blk -25.5, Glioma ERSR ind -8.6% and Six1-Eya2 blk inconclusive.
Cc1ccsc1/C=N/Nc1nc(=O)[nH]nc1C was read as pAkt inh inactive, RGS4 inhibitor -1.7%, CtBP-E1A blk -94.0*, Glioma ERSR ind -7.5% and Six1-Eya2 blk -83.3*.
For COc1ccc(C2CC(=O)Oc3ccc(O)cc32)cc1 (stereo not given) the results were Glioma ERSR ind 0.3%.
`O=C(N/N=C/c1ccc(OC(=O)c2ccccc2Cl)cc1)c1cc(O)cc(O)c1` gave pAkt inh inactive, RGS4 inhibitor 3.3%, CtBP-E1A blk -74.3*, Glioma ERSR ind 5.7% and Six1-Eya2 blk -68.1*.

Screening results: PubChem BioAssay, National Center for Advancing Translational Sciences (NCATS)
